# According to the supplement of paper PMC6555819:
# Test system: VDR:RXRa (NR concentration 270 nM, RXRa partner concentration 90 nM)
# Assay: PBM binding z-score (relative to random genomic background probes); higher = stronger binding; sequences stand for … in GC…GCGATTGACAGCGTAGAATGAAGG
# Protocol: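 Protein-binding microarray (Agilent 4x180K custom design, double-stranded 60-nt probes: 5' GC cap, 34-nt variable region, 24-nt constant primer region; full probe sequence given). Purified or IVT nuclear receptor:RXRα heterodimers (3:1 NR:RXRα, mostly 270:90 nM) or homodimers were incubated for 1 h in PBS with 2% milk and no ligand, then detected with Alexa488 antibodies. Fluorescence from o1-orientation probes (~5 replicates averaged) was converted to z-scores against 500 random hg19 background probes. Variable regions are seed direct-repeat (DR0–DR5) sites, all their single-nucleotide variants and half-site ablations.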
row,Sequence,PBM binding z-score
1,TCTTGTAGATCAACAGGAGGTTAAGATAGATCGA,0.488
2,GCATATAGGTAATACAAGGTGAAACTCCGATTGT,0.732
3,ATCGAAAGGTCGTAGGTGAGTATACCCACCCGAA,3.47
4,CAAACTGGGTCAAAGGTCAAAGTCGAGCCAACCA,6.65
5,TCTTGTAGATCAACAGGAGGTCAAGAAAGATCGA,3.14
6,TCTATTAGTTGATTAGGGCGACCGAAACAGCGGA,0.776
7,CCAGACAGGTGAAACGTAACTCAGTCTGGTACGC,-0.217
8,CGTCAAAGTTCAAGGAAACGTAACAGAAAGCAGC,3.29
9,ATACCAAGGTGATCGTGAGGTCGCTGATACTAAC,2.39
10,CGTCCAATGTCAATGCTAGGTCAGTGAAAGCATT,0.803
11,CCTTACGGGTCACTGAGAGGTTATAGCATTTGGA,4.55
12,GCGACTTGGGCAAAGCAGGTTACCATAAGGTTGG,-0.467
13,ATCTCTAGGTAACCAAGTTCAGTGATTGCCGAAC,4.17
14,CCGAGTAGGTGATGGGGCATTCAGGCAACGGTGA,-0.461
15,CCTCGGAAGACAGAAGGTCAGAGCTGTCCGCTTT,1.01
16,CCTACTGGGCCACGAAGGGTCATTGATTCAGTGA,3.09
17,TCTAGGTGGTCAAAGGTCACACACTCGAAATGCG,5.38
18,CCTTACAGGTCACTGACAGGTTATAGCATTTGGA,3.8
19,ACTATTAGTTTACTTAGGGCAACCGATACGACGC,0.639
20,TCTTGTAGATCACCAGGAGGTTAAGAAAGATCGA,0.799

row,Sequence,PBM binding z-score
1,CCTCGGAGGAAAACAGGAGGTCAGAGCTGCCAGA,1.28
2,CCGCCTGGGGCAAAGGTTACCATACTCAGTACGA,1.48
3,AGTCACAGTTCACTAGGTAACGTAAGATTCAGCT,1.81
4,TCGAGTAGGTTACCAATGGGGAATTCAGCTTTCT,0.0458
5,TCTTGTAGATCAATAGAGGTTAAGGAAGTGCGCT,1.77
6,AGTCCAAGTTCAGGACGAGGTAACGTAAAGCACG,2.51
7,CCGAGTAGGTTATGGGGCAATCAGGCAACGGTGA,0.00491
8,TCGAGTAGGTTAGTCGGGGCATTCGGCCAACATA,2.15
9,CCTTCTGGGCCAAAAAGGTCATTGATGCCGATAA,4.86
10,CCGACTGGGGCAGAAAGTTTACCATACCATCCGG,0.484
11,TCTTGTAGATCAGCAGGTTAAGATAGCTGGCCAA,0.44
12,TACCCTAGGTCAGATCGGGCCAGTATACGCTATA,1.17
13,ATCGAAAGGTCGAGGTGAGTAAAGAGAAAGGGAA,2.25
14,TAGCTTAGGTCAGATCGGGCCAGTATACGCTATA,0.872
15,CCTGCTAGGACATGGTCAGCTAATCTACAGTATG,-0.684
16,CCTACTGGGCCAAAAAGGTCGTTGATGCCGATAA,2.79
17,CGAACGAGGGCATGAGTTGATGGCAAATGCCGAT,1.34
18,TCTCGGAGGACACGAAGGTGAGAGCTTTCCAGAG,-0.377
19,AGAATGAGATTATTAAGATCAGGGAATTGCGGTC,-0.494
20,CACACTAGGTCACCGGAAGGTCAAAGTCCGCATG,5.97
